Screening data from PubChem.
Giardia FBPA inh-1 = Giardia lamblia aldolase inhibition; purified Giardia FBPA; AID 2451; Potency, µM (titrated, usually from 59.6 µM), inactives show top-dose activity, negative = inhibition, usual class: inhibitors; A8B2U2; 290,000 tested, 0.71% active; also: potency is read from the fitted curve at half-maximal effect; % is scaled to controls: 0 for no effect and ±100 for the full control effect; nearly all actives have a fitted effect of over 55% in size
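Giardia FBPA (40 nM reagent) was preincubated 10 min at RT with compound (up to 57.5 uM final), then substrate plus GAPDH/TPI/NAD/arsenate coupling system with diaphorase/resazurin was added; resorufin fluorescence (525/598 nm) was read after 20 min.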
CHX counter = counter-screen hit for Shiga toxin inhibitors, cycloheximide; cell reporter, cycloheximide protein synthesis inhibition counterscreen; max response, %; 300,000 tested, 12% active; AID 2314; in the data active = max response mostly above about 13%, no sharp cut-off; inactive = mostly below about 14%; also: read at 38.3 µM for the half of the compounds with a filed dose; 0% is about no effect
Shiga inhibitor = blocks Shiga toxin action in Vero cells | inhibition, % at 38.7 µM | Vero cells, Shiga toxin protein synthesis inhibition reporter | 290,000 tested, 9.2% active; in the data active = inhibition mostly above about 28%, no sharp cut-off; inactive = mostly below about 43%; also: 0% is about no effect
Tb PYK inh = blocks Trypanosoma brucei pyruvate kinase. AID 624173. Potency, µM (titrated, usually from 76.8 µM), inactives show top-dose activity, negative = inhibition, most hits filed as inhibitors. 410,000 tested, 0.12% active. TbPYK enzyme, Kinase-Glo Plus ATP luminescence, 45 min; also: potency is read from the fitted curve at half-maximal effect; % is scaled to controls: 0 for no effect and ±100 for the full control effect; nearly all actives have a fitted effect of over 50% in size
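Luminescent Kinase-Glo Plus end-point after 45 min room-temperature reaction of T. brucei pyruvate kinase started with 130 uM ADP (final). Buffer TEA 50 mM pH 7.2 with KCl, MgCl2, BSA, Tween-20; titration-based qHTS with fitted concentration-effect curves.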
LmPK inhibitor = LmPK (Leishmania mexicana) enzyme inhibition. Potency, µM (top dose mostly 57.5 µM), for inactives: at the highest dose activity change, negative = inhibition, most hits filed as inhibitors. AID 1721. purified LmPK, Kinase-Glo ATP luminescence, 1 h. 290,000 tested, 0.37% active; also: potency is read from the fitted curve at half-maximal effect; % is scaled to controls: 0 for no effect and ±100 for the full control effect
Target sequence (Q27686 whole entry, looked up): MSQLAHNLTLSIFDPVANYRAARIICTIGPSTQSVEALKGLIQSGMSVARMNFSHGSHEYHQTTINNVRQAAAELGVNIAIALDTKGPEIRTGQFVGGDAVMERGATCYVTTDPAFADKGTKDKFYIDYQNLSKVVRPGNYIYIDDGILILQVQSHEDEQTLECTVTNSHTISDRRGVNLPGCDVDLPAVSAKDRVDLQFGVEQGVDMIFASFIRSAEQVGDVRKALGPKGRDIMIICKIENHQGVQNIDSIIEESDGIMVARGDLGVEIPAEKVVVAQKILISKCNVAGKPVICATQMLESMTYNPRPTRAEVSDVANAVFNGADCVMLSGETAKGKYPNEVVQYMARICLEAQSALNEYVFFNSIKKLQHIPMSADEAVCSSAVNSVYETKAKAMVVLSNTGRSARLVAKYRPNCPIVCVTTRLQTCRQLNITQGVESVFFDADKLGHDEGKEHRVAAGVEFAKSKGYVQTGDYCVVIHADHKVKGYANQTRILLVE
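ATP generated from ADP (0.1 mM) and PEP (0.5 mM) by 0.1 nM LmPK over 1 h at room temperature (pH 7.2 imidazole buffer) was detected by coupled luciferase luminescence. Values were normalized to uninhibited and no-enzyme wells.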
Sm TGR inh = inhibitors of Schistosoma mansoni thioredoxin glutathione reductase | Q962Y6 | purified TGR, DTNB reduction, TNB absorbance 405 nm | Potency, µM (highest dose often 114 µM), inactives show at the top dose activity change, negative = inhibition, most hits filed as inhibitors | 360,000 tested, 3% active | AID 485364; also: potency is read from the fitted curve at half-maximal effect; % is scaled to controls: 0 for no effect and ±100 for the full control effect; nearly all actives have a fitted effect of over 60% in size
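Kinetic colorimetric format: TGR-catalysed, NADPH-driven DTNB reduction monitored via TNB absorbance. Enzyme dispensed at 20 nM; compound exposure 15 min at room temperature before reaction start.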
Giardia growth = inhibitors of Giardia lamblia growth; shares compounds with Giardia FBPA inh-1; Giardia lamblia trophozoite growth inhibition; Potency, µM (doses to about 57.5 µM), inactives show top-dose activity change, negative = inhibition, actives largely listed as inhibitors; 1,500 tested, 5% active; AID 2785;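 also: potency is read from the fitted curve at half-maximal effect; trophozoites exposed to compound for 48 h at 37 °C; % is scaled to controls: 0 for no effect and ±100 for the full control effect; nearly all actives have a fitted effect of over 70% in size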
Mammalian tox = counter-screen for Giardia aldolase inhibitors: mammalian cell toxicity. mammalian cell viability counter-screen, qHTS. Potency, µM (titrated, usually from 57.5 µM), inactives show top-dose viability change, negative = toxicity, hits mostly inhibitors. 1,500 tested, 4% active. shares compounds with Giardia FBPA inh-1. AID 2786;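 also: Chinese hamster ovary cells used as mammalian cytotoxicity surrogate; viability measured as cellular ATP by luminescence; potency is read from the fitted curve at half-maximal effect; compound exposure lasted 48 h before reading; % is scaled to controls: 0 for no effect and ±100 for the full control effect; nearly all actives have a fitted effect of over 60% in size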
Giardia FBPA inh-2 = confirmation of Giardia fructose-bisphosphate aldolase inhibitors | shares compounds with Giardia FBPA inh-1 | purified Giardia aldolase enzyme activity, qHTS | Potency, µM (highest dose often 57.5 µM), for inactives: at the top dose activity change, negative = inhibition, usual class: inhibitors | 1,500 tested, 5% active; also: potency is read from the fitted curve at half-maximal effect; % is scaled to controls: 0 for no effect and ±100 for the full control effect; nearly all actives have a fitted effect of over 45% in size
Rabbit FBPA inh = selectivity test for Giardia aldolase inhibitors: rabbit aldolase | shares compounds with Giardia FBPA inh-1 | Rabbit muscle FBPA enzyme inhibition, selectivity counter-screen | Potency, µM (titrated, usually from 57.5 µM), for inactives: at the top dose activity, negative = inhibition, most hits filed as inhibitors | 1,500 tested, 4% active; also: potency is read from the fitted curve at half-maximal effect; % is scaled to controls: 0 for no effect and ±100 for the full control effect; nearly all actives have a fitted effect of over 60% in size
GAPDH counter = counter-screen for Giardia aldolase inhibitors: GAPDH coupling enzyme; shares compounds with Giardia FBPA inh-1; GAPDH coupling enzyme counterscreen, biochemical, qHTS; Potency, µM (doses to about 57.5 µM), for inactives: at the top dose activity change, negative = inhibition, most hits filed as inhibitors; 1,500 tested, 6% active; also: potency is read from the fitted curve at half-maximal effect; % is scaled to controls: 0 for no effect and ±100 for the full control effect; nearly all actives have a fitted effect of over 55% in size
* marks the source's active call; other numbers are inactive results; ? = inconclusive; . = no result given; [ ] = remark or other dose. The sample as a whole holds a higher share of hits than the screen did. Unless noted, calls follow the shape of the dose curve; as a rule, active = well fitted curve in the direction sought with a large enough effect; inconclusive = small, poorly fitted or top-dose-only effect, or another doubt; inactive = no such curve, though single readings can be large; an effect the other way counts as inactive or inconclusive.

SMILES | Giardia FBPA inh-1 | CHX counter | Shiga inhibitor | Tb PYK inh | LmPK inhibitor | Sm TGR inh | Giardia growth | Mammalian tox | Giardia FBPA inh-2 | Rabbit FBPA inh | GAPDH counter
CCOc1cc(C(=O)N2CCC3(CC2)OCCO3)cc(OCC)c1OCC | 2% | -2 | -12 | 2% | -4% | -22% | . | . | . | . | .
O=C(Nc1ccc(NS(=O)(=O)c2ccccc2)cc1)c1ccc(Cl)cc1 | -5% | 4 | -1 | 7% | 5% | 2% | . | . | . | . | .
COCCCNC(=O)C1CCC(CNS(=O)(=O)c2ccc3c(c2)CC(C)N3C(=O)C2CC2)CC1 (stereo not drawn) | . | -2 | -6 | -2% | -2% | 1% | . | . | . | . | .
COc1cccc(C(=O)NC2CCCN(C3Cc4ccccc4C3)C2)c1OC (stereo not drawn) | -19% | -2 | -4 | 3% | -4% | 1% | . | . | . | . | .
CN(Cc1ccccc1C#N)S(=O)(=O)c1cccs1 | -19% | 7 | 34 | -26% | 7% | 7% | . | . | . | . | .
COC(=O)c1ccc(NC(=O)CN2CCN(CC#N)CC2)cc1 | 25µM* | 2 | 3 | 2% | 1% | -1% | -5%[38.3 µM] | 14% | 1% | -2% | 2%
COc1ccc(NC(=S)NC(=O)/C=C/c2ccco2)c(OC)c1 | 4% | -2 | . | -2% | 7% | ? | . | . | . | . | .
CN(C)c1ccc(NC2=C(Cl)C(=O)c3ccccc3C2=O)cc1 | ? | 51* | 69* | ? | -28% | 8.9µM* | 11µM* | 33µM* | ? | ? | 3.7µM*
Cc1ccc2c(=O)c3cccc(CC(=O)O)c3oc2c1C | 27% | -5 | 20 | . | . | . | . | . | . | . | .
CCc1cc2c(=O)c(-c3nc4ccccc4[nH]3)coc2c(CN2CCCCC2C)c1O (stereo not drawn) | 2% | -2 | -2 | 5% | 0% | -7% | . | . | . | . | .
COC(=O)c1c(NC(=O)Cc2ccccc2)sc2c1CCN(C(C)C)C2 | 11µM* | 1 | -6 | -2% | -3% | 7% | 17% | -3% | 2% | 5% | 9%
CC(C)c1ccc(S(=O)(=O)/N=C2/C=C(Sc3ncn[nH]3)C(=O)c3ccccc32)cc1 | 0.45µM* | 36* | 78* | 14µM* | ? | 0.28µM* | 7.1µM* | 25µM* | 3.5µM* | 16µM* | 3.5µM*
COc1ccc(NC(C)=O)cc1NC(C)c1nc2sc(C)c(C)c2c(=O)[nH]1 (stereo not drawn) | 8.9µM* | -3 | 4 | 2% | 7% | -1% | -3%[10.4 µM] | -2% | ? | ? | ?
C/C(=N\N1C(=O)CSC1=S)c1ccc(Br)cc1 | 16µM* | 4 | -3 | -10% | 4% | ? | -16% | 6% | -12% | 2% | -6%
Cc1ccccc1NC(=O)c1sc2nc3n(c(=O)c2c1C)N=C(c1ccccc1)CS3 | . | . | . | 5% | . | -12% | . | . | . | . | .
Cc1nnc(SCC2=C(C(=O)O)N3C(=O)C(NC(=O)Cn4nc(C(F)F)cc4C)C3SC2)s1 (stereo not drawn) | 14µM* | -3 | 0 | -4% | -1% | 40µM* | 7%[10.4 µM] | 7% | -6% | 1% | -1%
Cc1nnc(N/N=C/c2ccc(-c3ccccc3F)o2)n1N | 16µM* | 25* | 150* | -6% | -4% | -16% | ? | 0% | 16µM* | ? | ?
O=c1c2cn[nH]c2[nH]c(=S)n1-c1ccccc1Cl | 25µM* | 1 | 12 | -15% | -4% | -6% | 28% | 17% | 7% | 2% | 13%
Cc1ccn2c(=O)c(NC(=O)c3cccc([N+](=O)[O-])c3C)c(C)nc2c1 | . | . | . | 3% | . | 1% | . | . | . | . | .
Cc1nnc(SCC2=C(C(=O)O)N3C(=O)C(NC(=O)c4cc(F)c(F)cc4Cl)C3SC2)s1 (stereo not drawn) | 20µM* | 14 | 23 | 8% | 1% | 16µM* | ? | -3% | 2% | 11% | 9%
O=C(C1=NN[C@@H]2C(=O)N(c3cccc(F)c3)C(=O)[C@H]12)c1cnccn1 | 16µM* | -1 | -3 | 4% | 1% | 3.2µM* | ? | -9% | 0% | 6% | 10%
S=C(Nc1ccccc1)Nn1cnnc1 | 13µM* | 1 | -22 | -26% | -5% | 0% | ? | -13% | 4% | 5% | 8%
O=C(Cc1ccc(F)cc1)Nc1nccs1 | 6% | 2 | 2 | -3% | 3% | 0% | . | . | . | . | .
Cn1nnc2cc(C(=O)Nc3ccc(Cl)cc3)ccc21 | -6% | 13 | 36 | 10% | -1% | . | . | . | . | . | .
Cc1ccccc1/C=N/n1c(-c2ccccn2)n[nH]c1=S | 4µM* | 1 | -4 | ? | 11% | 9% | 4%[38.3 µM] | -8% | -15% | -17% | -17%
N/C(=N\OC(=O)CCN1C(=O)c2ccccc2C1=O)c1ccccn1 | 0% | 7 | 15 | 7% | -6% | . | . | . | . | . | .
COc1ccc(CCNC(=O)CSc2ccc(-c3ccccc3)nn2)cc1 | 0% | -4 | -15 | . | 3% | -3% | . | . | . | . | .
